Test systems include NCI-H23 lung; NCI-H226 lung; NCI-H322M lung; HOP-62 NSCLC; NCI-H460 lung; HOP-92 NSCLC; NCI-H522 lung; A549/ATCC NSCLC; 786-0 renal; COLO 205 colon; DU-145 prostate; K-562 leukemia; MALME-3M melanoma; MDA-MB-231 breast; RXF 393 renal; SF-268 CNS; SF-539 CNS; UACC-257 melanoma; M14 melanoma; SF-295 CNS.
Assay in all cases: NCI-60 one-dose screen, 48 h (100 = growth as untreated, 0 = no growth, -100 = all killed)
What all share (conditions): 10 µM unless noted

About 83,000 compounds went through this panel and 20% of them were active in at least one assay; those are over-represented in the sample as a whole.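 Interpretation: 100, growth as untreated; towards 0, rising growth inhibition; 0, no net growth; 0 to -100, cell death. Compounds scoring below 10 were considered active.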 Unmarked numbers belong to inactive results. The source made the active and inactive calls.

Turning to `COc1cc(-c2cc(-c3nc4ccccc4[nH]3)[nH]n2)cc(OC)c1OC`, the growth in the test on NCI-H23 lung is 41%; in the test on NCI-H226 lung it was 14.5%; with NCI-H322M lung, 39.5%; with HOP-62 NSCLC, 39.7%; in the test with NCI-H460 lung, 35.5%; in the test on HOP-92 NSCLC, 52.1%. Besides, the growth in the test with NCI-H522 lung is 37.2%; with A549/ATCC NSCLC, 53.6%; in the test with 786-0 renal it was 57.6%; with COLO 205 colon, 47.3%; with DU-145 prostate, 50.4%; with K-562 leukemia, 4.51% (active). Moreover, the growth in the test on MALME-3M melanoma was 28%; with MDA-MB-231 breast, 66.2%; with RXF 393 renal, 49.2%; with SF-268 CNS it was 72.5%; with SF-539 CNS it was 74.8%; with UACC-257 melanoma, 44%. In addition, the growth with M14 melanoma is 39.4%.
Consider `COC1=C(Br)C(=O)C(OC)=C(Br)C1=O`, for which the growth was 105% in the test with NCI-H23 lung; 102% in the test on NCI-H226 lung; 98.1% with NCI-H322M lung; 111% with HOP-62 NSCLC; 106% with NCI-H460 lung; 153% in the test with HOP-92 NSCLC. Further, the growth was 86.3% with NCI-H522 lung; 102% with A549/ATCC NSCLC; 103% with 786-0 renal; 110% with COLO 205 colon; 109% with DU-145 prostate; 31.7% with K-562 leukemia. The growth is 102% with MALME-3M melanoma; 119% in the test on RXF 393 renal; 111% in the test with SF-268 CNS; 111% in the test with SF-295 CNS; 108% in the test with SF-539 CNS; 94.4% in the test on UACC-257 melanoma. For the same molecule, the growth in the test on M14 melanoma was 105%.
Take `O=C1NC(=Nc2ccc(S(=O)(=O)Nc3nccs3)cc2)S/C1=C\c1coc2ccccc2c1=O`: the growth was 100% in the test with NCI-H23 lung; 97.8% in the test on NCI-H226 lung; 101% with NCI-H322M lung; 99.5% in the test on HOP-62 NSCLC; 101% with NCI-H460 lung; 95.3% with HOP-92 NSCLC. Besides, the growth in the test on NCI-H522 lung is 103%; in the test on A549/ATCC NSCLC it was 99.7%; in the test with 786-0 renal, 111%; with COLO 205 colon, 113%; with DU-145 prostate, 121%; in the test with K-562 leukemia, 93.8%. Moreover, the growth with MALME-3M melanoma is 109%; in the test on MDA-MB-231 breast, 105%; in the test on RXF 393 renal, 105%; in the test on SF-268 CNS it was 123%; in the test with SF-539 CNS, 96.2%; with UACC-257 melanoma it was 105%. Moreover, the growth with M14 melanoma was 105%.
As for `N=c1ccc2nc3c(cc(N)c4ccccc43)oc-2c1`, the growth was -80.4% (active) with NCI-H23 lung; -61.3% (active) in the test with NCI-H226 lung; -34.2% (active) in the test with NCI-H322M lung; -97.7% (active) in the test on HOP-62 NSCLC; -77.3% (active) in the test with NCI-H460 lung; 21.7% in the test on HOP-92 NSCLC. The growth in the test with NCI-H522 lung was -70.1% (active); with A549/ATCC NSCLC, -44% (active); in the test on 786-0 renal, -90.7% (active); in the test with COLO 205 colon, -100% (active); in the test on DU-145 prostate, -100% (active); in the test with K-562 leukemia, -67.3% (active). The growth was -91.5% (active) with MALME-3M melanoma; -52.8% (active) in the test on MDA-MB-231 breast; -59.2% (active) in the test with SF-268 CNS; -69.8% (active) with SF-295 CNS; -98.9% (active) in the test on SF-539 CNS; -91.5% (active) with UACC-257 melanoma. Further, in the test with M14 melanoma, the growth was -100% (active).
As to `Cn1cc(-c2nc(-c3cn(C)c4ncccc34)cs2)c2ccccc21`, the growth in the test on NCI-H23 lung was 43.6%; in the test on NCI-H226 lung, 66.9%; with NCI-H322M lung, 58.5%; in the test with HOP-62 NSCLC it was 36.1%; with NCI-H460 lung, 16.7%; in the test on HOP-92 NSCLC it was 75.3%. The growth in the test on NCI-H522 lung is -1.88% (active); in the test with A549/ATCC NSCLC it was 38.8%; in the test with 786-0 renal, 39.3%; in the test with COLO 205 colon it was 32.8%; in the test with DU-145 prostate, 58.9%; in the test with K-562 leukemia, 12.6%. For the same molecule, the growth in the test with MDA-MB-231 breast is 48.6%; in the test with RXF 393 renal, 35.5%; with SF-268 CNS, 45.4%; with SF-295 CNS, 20.7%; in the test on SF-539 CNS, 27.6%; with UACC-257 melanoma, 60.6%. In addition, the growth in the test with M14 melanoma was 8.62% (active).
For `COc1cccc(NC(=O)c2sc3nc4c(cc3c2N)C(=O)CCC4)c1`, the growth in the test on NCI-H23 lung was 21.8%; in the test with NCI-H226 lung, 74.9%; with NCI-H322M lung it was 56.5%; in the test on HOP-62 NSCLC, 27.8%; with NCI-H460 lung it was 1.73% (active); in the test with HOP-92 NSCLC it was 57.3%. Besides, the growth is -21.1% (active) in the test with NCI-H522 lung; 22.5% in the test on A549/ATCC NSCLC; 41.1% with 786-0 renal; 0.646% (active) with COLO 205 colon; 11.8% in the test with DU-145 prostate; 5.55% (active) in the test on K-562 leukemia. For the same molecule, the growth is 50.1% in the test on MALME-3M melanoma; 14.7% with MDA-MB-231 breast; 41% with RXF 393 renal; 39.2% in the test on SF-268 CNS; -7.27% (active) with SF-539 CNS; 66.5% in the test on UACC-257 melanoma. Further, in the test on M14 melanoma, the growth was 12.5%.
With `Nc1nc(Br)nc2c1ncn2C1CC(O)C(CO)O1` (stereo not drawn), the growth with NCI-H23 lung is 20.2%; in the test on NCI-H226 lung, 89.6%; in the test with NCI-H322M lung it was 83.6%; in the test with HOP-62 NSCLC, 47%; with NCI-H460 lung it was 97.9%; in the test on HOP-92 NSCLC, 51.5%. For the same molecule, the growth with NCI-H522 lung was 109%; in the test on A549/ATCC NSCLC it was 51.4%; with 786-0 renal, 62.8%; with COLO 205 colon it was 62.8%; in the test with DU-145 prostate, 52.7%; with K-562 leukemia it was 79%. The growth is 90.2% in the test on MALME-3M melanoma; 87.2% with MDA-MB-231 breast; 73.9% with SF-268 CNS; 94.3% in the test on SF-295 CNS; 77.8% with SF-539 CNS; 87.7% in the test with UACC-257 melanoma. Also, the growth in the test on M14 melanoma was -0.9% (active).

The values above are taken from PubChem BioAssay (NCI).
